Source: PubChem BioAssay
Where “and” joins values, the source holds several entries; their conditions need not be identical. Equal entries are not always repeated. Calls of active or inactive are those of the source. How the calls were made is not given here.

Test: viability loss with induced miR-34 in A549 – imaging, A549 dox-inducible miR-34, nuclei and caspase counts, primary screen (AID 1347080)
Settings: A549 miR-34 inducible, Hoechst nuclei count, 48 h; measured here: total cells without miR-34 induction

Compound	cell count
CCC(=O)NCC[C@@H]1CCc2ccc3c(c21)CCO3	13400
C[C@@H]1[C@H](O)[C@@H](C)/C=C/C=C/C=C/C=C/C=C/C=C/C=C/[C@H](O[C@@H]2O[C@H](C)[C@@H](O)[C@H](N)[C@@H]2O)C[C@@H]2O[C@](O)(C[C@@H](O)C[C@@H](O)[C@H](O)CC[C@@H](O)C[C@@H](O)CC(=O)O[C@H]1C)C[C@H](O)[C@H]2C(=O)O	8570
O=C(O)C1=CCCNC1	8980 and 9310
CN[C@H](CC(C)C)C(=O)N[C@H]1C(=O)N[C@@H](CC(N)=O)C(=O)N[C@H]2C(=O)N[C@H]3C(=O)N[C@H](C(=O)N[C@H](C(=O)O)c4cc(O)cc(O)c4-c4cc3ccc4O)[C@H](O)c3ccc(c(Cl)c3)Oc3cc2cc(c3O[C@@H]2O[C@H](CO)[C@@H](O)[C@H](O)[C@H]2O[C@H]2C[C@](C)(N)[C@H](O)[C@H](C)O2)Oc2ccc(cc2Cl)[C@H]1O	10400
CC[C@@]1(O)C[C@H](O[C@H]2C[C@H](N(C)C)[C@H](O[C@H]3C[C@H](O)[C@H](O[C@H]4CCC(=O)[C@H](C)O4)[C@H](C)O3)[C@H](C)O2)c2c(cc3c(c2O)C(=O)c2c(O)cccc2C3=O)[C@H]1C(=O)OC	612
C[C@H]1O[C@@H](O[C@H]2[C@@H](O)C[C@H](O[C@H]3[C@@H](O)C[C@H](O[C@H]4CC[C@@]5(C)[C@H](CC[C@@H]6[C@@H]5C[C@@H](O)[C@]5(C)[C@@H](C7=CC(=O)OC7)CC[C@]65O)C4)O[C@@H]3C)O[C@@H]2C)C[C@H](O)[C@@H]1O	523
CCC[C@@H]1C[C@@H](C(=O)N[C@@H]([C@H]2O[C@H](SC)[C@H](O)[C@@H](O)[C@H]2O)[C@H](C)Cl)N(C)C1	10600 and 10900
C[C@H]1C[C@H]2[C@@H]3CCC4=CC(=O)C=C[C@]4(C)[C@@]3(F)[C@@H](O)C[C@]2(C)[C@@]1(O)C(=O)CO	7770
COc1cccc(OC)c1OCCNCC1COc2ccccc2O1 (stereo not given)	8310 and 8340
O=C(O)c1cc(=O)c2ccc(Cl)cc2[nH]1	8710
C=C(C)[C@@H]1CC[C@]2(C(=O)O)CC[C@]3(C)[C@H](CC[C@@H]4[C@@]5(C)CC[C@H](O)C(C)(C)[C@@H]5CC[C@]43C)[C@@H]12	7300 and 1790
COc1cc2c(c(OC)c1OC)-c1ccc(OC)c(=O)cc1C(NC(C)=O)CC2 (stereo not given)	1550
CC(C)C[C@H]1C(=O)N2CCC[C@H]2[C@]2(O)O[C@](NC(=O)[C@@H]3C=C4c5cccc6[nH]c(Br)c(c56)C[C@H]4N(C)C3)(C(C)C)C(=O)N12	4010 and 4360
O=C(/C=C/c1ccc(O)c(O)c1)O[C@H](Cc1ccc(O)c(O)c1)C(=O)O	5780 and 9920
O=C(O)C1=CCNCC1	9930 and 8960
CC(=O)[C@H]1CC[C@H]2[C@@H]3CCC4=CC(=O)CC[C@]4(C)[C@H]3CC[C@]12C	7520 and 8800 and 7700
O=C(O)Cc1nn(Cc2ccc(Br)cc2F)c(=O)c2ccccc12	8960
CCC[C@@H]1C[C@@H](C(=O)N[C@@H]([C@H]2O[C@H](SC)[C@H](O)[C@@H](O)[C@H]2O)[C@@H](C)O)N(C)C1	10500
COc1ccc([C@@H]2CC(=O)c3c(O)cc(O[C@@H]4O[C@H](CO[C@@H]5O[C@@H](C)[C@H](O)[C@@H](O)[C@H]5O)[C@@H](O)[C@H](O)[C@H]4O)cc3O2)cc1O	10100
CCCn1c(=O)c2[nH]c(C3CCCC3)nc2n(CCC)c1=O	7700 and 8070
N=c1ccn2c(n1)O[C@H]1[C@H](O)[C@@H](CO)O[C@H]12	2660
COc1cc(NS(C)(=O)=O)ccc1Nc1c2ccccc2nc2ccccc12	1020
C=C1C(=O)O[C@H]2[C@H]1CC/C(C)=C/CC[C@@]1(C)O[C@@H]21	8630
O=C(O)c1cc(=O)c2ccccc2[nH]1	9680 and 8420
O=C(O)c1c2ccccc2cc2ccccc12	9890
C[C@H](CCC(=O)O)[C@H]1CC[C@H]2[C@@H]3[C@H](O)C[C@@H]4C[C@H](O)CC[C@]4(C)[C@H]3CC[C@]12C	10100

Test: blockers of cellular phospholipid synthesis – cell-based, LOPAC library, screen 4, primary screen (AID 1347384)
Settings: animal cells, phospholipid biosynthesis inhibition screen; at 10 µM

Compound	outcome
O=C(O)C1=CCCNC1	inactive
CN[C@H](CC(C)C)C(=O)N[C@H]1C(=O)N[C@@H](CC(N)=O)C(=O)N[C@H]2C(=O)N[C@H]3C(=O)N[C@H](C(=O)N[C@H](C(=O)O)c4cc(O)cc(O)c4-c4cc3ccc4O)[C@H](O)c3ccc(c(Cl)c3)Oc3cc2cc(c3O[C@@H]2O[C@H](CO)[C@@H](O)[C@H](O)[C@H]2O[C@H]2C[C@](C)(N)[C@H](O)[C@H](C)O2)Oc2ccc(cc2Cl)[C@H]1O	inactive
COc1cccc(OC)c1OCCNCC1COc2ccccc2O1 (stereo not given)	inactive
CC(C)C[C@H]1C(=O)N2CCC[C@H]2[C@]2(O)O[C@](NC(=O)[C@@H]3C=C4c5cccc6[nH]c(Br)c(c56)C[C@H]4N(C)C3)(C(C)C)C(=O)N12	inactive
O=C(O)C1=CCNCC1	inactive
CC(=O)[C@H]1CC[C@H]2[C@@H]3CCC4=CC(=O)CC[C@]4(C)[C@H]3CC[C@]12C	inactive
CCCn1c(=O)c2[nH]c(C3CCCC3)nc2n(CCC)c1=O	inactive
COc1cc(NS(C)(=O)=O)ccc1Nc1c2ccccc2nc2ccccc12	inactive
O=C(O)c1cc(=O)c2ccccc2[nH]1	inactive
